Calls of active or inactive are those of the source.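 The calls were made as follows: active = z-score of at least 1.8 in each of two replicates, scored against plate mean and spread of sample wells; inactive = the rest.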

This passage reports z-score results from PubChem BioAssay.

This experiment is described as follows: viability rescue of complex I mutant cybrids, primary screen, cell-based, galactose medium, ATP luminescence (AID 1645843).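 Also: positive z means more ATP and so rescue of galactose-driven cybrid death.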 The conditions noted are these: complex I mutant cybrid cells, 72 h, active compounds read high.
With `COc1nccnc1-c1ccc2c(c1)OCO2`, the z-score was 0.365 (inactive).
The value for `CCn1c(C)nc2cc(OC3(C(=O)O)CCCCC3)ccc21` was -0.565 (inactive); that for `Cc1cccc(C2CCCN(C(=O)c3cc(C(C)C)no3)C2)c1` (stereo not drawn) was 1.05 (inactive); that for `CC(CCCC(C)(C)O)CCNCC1CCN(c2ccccc2)C1` (stereo not drawn) was -0.605 (inactive).
`O=C(CN1CCOC1=O)NCCc1cccc(F)c1`: the z-score was -0.505 (inactive).
The value for `CC(C)c1cc(C(=O)N2CCCC(c3ccc(Cl)cc3)C2)on1` (stereo not drawn) was 0.165 (inactive); that for `OCCCCCNCC1(N2CCOCC2)CCCCCC1` was -0.47 (inactive).
`CCn1nc(CC(C)C)cc1C(=O)N1CCC(n2cc(C(C)(C)O)nn2)CC1`: the z-score is -0.53 (inactive).
